Results on 14 sequences are retold here after PMC5700166.

Assay in all cases: protein-binding microarray (PBM); PBM: ~300 nM protein, 6 mM HEPES pH 7.8, 80 mM KCl, 0.5 mM EDTA, 0.5 mM EGTA, 6% glycerol, 35 ng/ul poly-dIdC, 1% milk, 1 h, room temperature; Ap Aiptasia and Nv Nematostella (sea anemones) / Co Capsaspora / Aq Amphimedon (sponge) / Dm Drosophila / Hu human; RHD is the Rel homology domain; high values mean tight binding
Holding throughout (details): dsDNA, one strand shown

In assay [1] the target is T1, GST-Ap-NF-kB RHD (Exaiptasia pallida (Aiptasia), UniProt A0A913YAJ5 2-422).
T1 sequence: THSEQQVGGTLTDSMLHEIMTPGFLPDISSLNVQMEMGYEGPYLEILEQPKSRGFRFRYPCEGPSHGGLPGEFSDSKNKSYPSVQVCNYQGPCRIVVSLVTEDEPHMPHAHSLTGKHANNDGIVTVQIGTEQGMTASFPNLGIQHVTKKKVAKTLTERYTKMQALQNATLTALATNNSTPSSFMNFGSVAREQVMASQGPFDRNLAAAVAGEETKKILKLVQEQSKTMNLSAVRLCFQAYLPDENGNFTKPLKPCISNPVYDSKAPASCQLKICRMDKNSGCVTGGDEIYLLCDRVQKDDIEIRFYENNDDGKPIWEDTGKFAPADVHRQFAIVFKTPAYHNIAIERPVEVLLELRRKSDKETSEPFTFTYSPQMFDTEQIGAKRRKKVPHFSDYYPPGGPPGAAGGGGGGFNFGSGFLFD

In assay [2] the target is T2, GST-Nv-NF-kB (Cys allele) (Nematostella vectensis, UniProt E5G601 2-411).
T2 sequence: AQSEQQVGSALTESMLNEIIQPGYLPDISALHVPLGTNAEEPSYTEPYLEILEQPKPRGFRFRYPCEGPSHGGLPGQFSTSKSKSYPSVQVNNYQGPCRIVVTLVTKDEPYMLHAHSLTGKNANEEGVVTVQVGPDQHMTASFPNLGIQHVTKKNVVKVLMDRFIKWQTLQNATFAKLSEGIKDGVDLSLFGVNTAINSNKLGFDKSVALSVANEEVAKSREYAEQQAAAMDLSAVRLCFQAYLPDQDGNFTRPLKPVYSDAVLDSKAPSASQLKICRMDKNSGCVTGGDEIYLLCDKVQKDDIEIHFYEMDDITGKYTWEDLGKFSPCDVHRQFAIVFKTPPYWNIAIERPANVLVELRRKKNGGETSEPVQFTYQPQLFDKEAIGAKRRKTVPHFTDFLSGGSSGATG

In assay [3] the target is T3, GST-Co-NF-kB (Capsaspora owczarzaki, UniProt F1ARL5 200-546).
T3 sequence: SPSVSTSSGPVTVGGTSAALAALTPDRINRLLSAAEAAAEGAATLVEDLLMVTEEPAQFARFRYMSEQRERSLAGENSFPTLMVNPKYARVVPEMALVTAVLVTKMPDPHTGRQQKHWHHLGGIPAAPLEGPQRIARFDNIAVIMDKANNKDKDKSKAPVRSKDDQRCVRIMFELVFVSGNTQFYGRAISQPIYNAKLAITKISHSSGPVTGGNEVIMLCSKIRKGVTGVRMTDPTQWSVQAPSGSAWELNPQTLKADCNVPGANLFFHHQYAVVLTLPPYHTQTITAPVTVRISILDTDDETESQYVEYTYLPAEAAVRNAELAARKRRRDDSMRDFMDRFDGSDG

The target in assay [4] is T4, GST-Dm-Relish (Drosophila melanogaster, UniProt Q94527 99-473).
T4 sequence: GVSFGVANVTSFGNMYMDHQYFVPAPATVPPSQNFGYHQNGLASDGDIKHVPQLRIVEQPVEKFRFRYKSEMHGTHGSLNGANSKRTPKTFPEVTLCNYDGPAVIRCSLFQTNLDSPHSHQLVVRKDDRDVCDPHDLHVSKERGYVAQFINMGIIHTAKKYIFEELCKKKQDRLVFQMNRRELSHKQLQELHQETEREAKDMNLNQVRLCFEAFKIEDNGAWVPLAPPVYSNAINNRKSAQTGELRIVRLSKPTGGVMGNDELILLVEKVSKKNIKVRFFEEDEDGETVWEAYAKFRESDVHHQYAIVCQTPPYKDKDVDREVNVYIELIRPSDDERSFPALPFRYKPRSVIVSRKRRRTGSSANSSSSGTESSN

The target of assay [5] is T5, GST-Aq-NF-kB (Amphimedon queenslandica, UniProt A9Y5G7 2-389).
T5 sequence: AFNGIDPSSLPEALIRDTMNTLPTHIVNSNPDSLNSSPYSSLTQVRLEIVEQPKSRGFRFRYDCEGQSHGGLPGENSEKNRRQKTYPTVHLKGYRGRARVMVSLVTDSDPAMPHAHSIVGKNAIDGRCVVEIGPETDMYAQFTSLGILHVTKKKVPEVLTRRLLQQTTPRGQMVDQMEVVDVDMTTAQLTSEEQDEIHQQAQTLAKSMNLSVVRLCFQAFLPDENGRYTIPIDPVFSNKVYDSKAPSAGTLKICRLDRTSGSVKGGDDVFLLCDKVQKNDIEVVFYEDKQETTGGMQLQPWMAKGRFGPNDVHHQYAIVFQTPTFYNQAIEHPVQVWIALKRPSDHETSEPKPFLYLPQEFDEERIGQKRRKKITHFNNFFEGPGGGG

With “CCGATTAACATCAGGGAATCCTATGATGTTAATCGGGTCTTGATTCGCTTGACGCTGCTG”, the binding signal turned out to be 3.36 z-score in assay [1]; 4.16 z-score in assay [2]; 2.52 z-score in assay [3]; 7.42 z-score in assay [4]; 4.15 z-score in assay [5].
With “CCGATTAACATCACTAAAATCCCTGATGTTAATCGGGTCTTGATTCGCTTGACGCTGCTG”, the binding signal in assay [1] is 3.37 z-score; in assay [2], 3.38 z-score; in assay [3], 1.18 z-score; in assay [4], 5.48 z-score; in assay [5], 3.65 z-score.
In the same order, the values of “CCGATTAACATCAGAATGCCCCCTGATGTTAATCGGGTCTTGATTCGCTTGACGCTGCTG” are 4.74 z-score, 5.02 z-score, 2.56 z-score, 3.56 z-score and 5.26 z-score.
In the same order, the values of “CCGATTAACATCAGGACTTCCCATGATGTTAATCGGGTCTTGATTCGCTTGACGCTGCTG” are 3.08 z-score, 2.46 z-score, 1.82 z-score, 7.81 z-score and 4.72 z-score.
Regarding “CCGATTAACATCACTACTTTCCCTGATGTTAATCGGGTCTTGATTCGCTTGACGCTGCTG”, the binding signal in assay [1] turned out to be 3.07 z-score; in assay [2], 3.89 z-score; in assay [3], 3.41 z-score; in assay [4], 1.63 z-score; in assay [5] it was 3.68 z-score.
In the same order, the values of “CCGATTAACATCAATATTTACCCTGATGTTAATCGGGTCTTGATTCGCTTGACGCTGCTG” are 1.68 z-score, 3.08 z-score, 3.33 z-score, 1.66 z-score and 2.34 z-score.
In the same order, the values of “CCGATTAACATCAGGGGCACCCCTGATGTTAATCGGGTCTTGATTCGCTTGACGCTGCTG” are 5.17 z-score, 3.94 z-score, 2.5 z-score, 7.23 z-score and 7.19 z-score.
In the same order, the values of “CCGATTAACATCAAATTGCCCCCTGATGTTAATCGGGTCTTGATTCGCTTGACGCTGCTG” are 4.13 z-score, 3.94 z-score, 4.71 z-score, 3.33 z-score and 4.88 z-score.
As to “CCGATTAACATCAATTACCCCCCTGATGTTAATCGGGTCTTGATTCGCTTGACGCTGCTG”, the binding signal worked out at 5.96 z-score in assay [1]; 4.69 z-score in assay [2]; 6.96 z-score in assay [3]; 4.49 z-score in assay [4]; 5.14 z-score in assay [5].
With “CCGATTAACATCAGGAAACACCCTGATGTTAATCGGGTCTTGATTCGCTTGACGCTGCTG”, the binding signal stood at 3.05 z-score in assay [1]; 2.79 z-score in assay [2]; 1.1 z-score in assay [3]; 4.19 z-score in assay [4]; 6.01 z-score in assay [5].
“CCGATTAACATCAAAAACTACCCTGATGTTAATCGGGTCTTGATTCGCTTGACGCTGCTG”: the binding signal was 4.12 z-score in assay [1]; 3.21 z-score in assay [2]; 3.13 z-score in assay [3]; 5.43 z-score in assay [4]; 4.72 z-score in assay [5].
In the case of “CCGATTAACATCAAATGACCCCCTGATGTTAATCGGGTCTTGATTCGCTTGACGCTGCTG”, the binding signal in assay [1] came out at 4.25 z-score; in assay [2], 2.8 z-score; in assay [3] it was 2.98 z-score; in assay [4], 3.27 z-score; in assay [5], 4.02 z-score.
For “CCGATTAACATCAACTCCCCCCCTGATGTTAATCGGGTCTTGATTCGCTTGACGCTGCTG”, the binding signal in assay [1] stood at 6.64 z-score; in assay [2], 4.56 z-score; in assay [3], 7.71 z-score; in assay [4], 5.06 z-score; in assay [5], 5.08 z-score.
Take “CCGATTAACATCAGGGATCCCCATGATGTTAATCGGGTCTTGATTCGCTTGACGCTGCTG”: the binding signal in assay [1] was found to be 7.26 z-score; in assay [2], 4.8 z-score; in assay [3], 3.74 z-score; in assay [4] it was 9.65 z-score; in assay [5], 4.64 z-score.
